The results in this text go back to PubChem BioAssay (Tox21).

Values without a mark were called inactive. Entries that show only a call come without a potency. Activity calls are given as the source filed them. Calls follow the shape of the full dose curve.

Chain of Gonadotropin-releasing hormone receptor (Homo sapiens) (P30968 whole entry, looked up): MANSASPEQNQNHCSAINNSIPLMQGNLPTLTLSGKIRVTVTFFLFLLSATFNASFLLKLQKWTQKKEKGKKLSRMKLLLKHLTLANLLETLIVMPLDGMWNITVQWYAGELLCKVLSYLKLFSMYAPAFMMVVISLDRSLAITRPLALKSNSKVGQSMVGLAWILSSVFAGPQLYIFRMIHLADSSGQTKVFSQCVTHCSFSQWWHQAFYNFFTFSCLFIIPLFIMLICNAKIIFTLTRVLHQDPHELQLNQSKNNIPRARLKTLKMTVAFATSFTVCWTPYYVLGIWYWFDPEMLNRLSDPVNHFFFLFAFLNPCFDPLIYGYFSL

This assay addresses Gonadotropin-releasing hormone receptor (Homo sapiens) (UniProt P30968). Kind of assay: Human gonadotropin-releasing hormone receptor (GnRHR) small molecule agonists, calcium flux assay in GnRHR-HEK293 cells (AID 1920063). Also: nearly all actives have a fitted effect of over 35% in size. To be noted: calcium flux fluorescence, agonist mode; series mostly up to 57.6 µM. The source says:
National Center for Advancing Translational Sciences [NCATS]
Division of Preclinical Innovation [DPI]
U.S. Environmental Protection Agency [EPA]
National Institutes of Environmental Health Sciences [NIEHS]
National Toxicology Program [NTP]
U.S. Food and Drug Administration [FDA]
Gonadotropin-releasing hormone receptor (GnRHR) is a G-protein-coupled receptor (GPCR) and acts (through phospholipase C) to increase intracellular inositol trisphosphate and then release intracellular calcium stores. Cell-based GnRHR-Hek293 calcium influx assay is using HEK293 cells that have been genetically engineered to express the human GnRHR, which activity can be measured by calcium signaling. A compound/drug can activate (agonist) GnRHR that can be monitored by levels of intracellular calcium.
GnRHR-HEK293 cells developed by Codex Corp contain human GnRHR reporter gene, which was stably integrated into HEK 293 cells. The compound activation can be detected by fluorescence intensity via calcium flux assay. This cell line has been used to screen the Tox21 10K compound library to identify GnRHR agonists.
GnRHR-Hek293 cells were dispensed at 1500cells/4uL/well in 1536-well black wall/clear bottom plates using a multidrop dispenser. After the assay plates were incubated at a 37 C/5% CO2 incubator for 18 hours, 4 uL of Calcium Dye Solution was added to each well. The plates were incubated at 37 C for 1 hour. For agonist mode, 23 nL of compounds dissolved in DMSO, positive controls or DMSO only was transferred to the assay plate by a pin tool station. The fluorescence intensity in the plates was measured using FDSS 7000EX kinetic plate reader with a filter set of Ex/Em=480/540 for 3 min at 1 sec intervals. Each test compound was measured at 15 concentrations and in triplicates.
Consider `CC1(C)C(C=C(Cl)Cl)C1C(=O)OC(C#N)c1ccc(F)c(Oc2ccccc2)c1` (stereo not given), for which the Potency result was “inactive”.

For `CCCCN(CC)C(=O)SCCC`, the Potency entry is “inactive”.

`CCOC(=S)S`: the Potency result was “inactive”.

`COc1cccc(C=O)c1`: the Potency entry was “inactive”.

As for `O=C=NC1CCCCC1`, the Potency result was “inactive”.

For `OC(Cc1ccccc1Cl)(Cn1cncn1)C1(Cl)CC1` (stereo not given), the Potency result is “inactive”.

On to `C=CC(N)=O`, for which the Potency result is “inactive”.

As to `Cn1cc[n+](C)c1` (tested in a mixture with another compound), the Potency result was “inactive”.

Consider `Cc1ccccc1O`, for which the Potency entry was “inactive”.

Turning to `CC[N+]1(CC)CCC(OC(=O)C(O)(c2ccccc2)c2ccccc2)C1` (stereo not given), the Potency result is “inactive”.

As to `OCC(Br)CBr` (stereo not given), the Potency result is “inactive”.

For `CCOP(=S)(OCC)SCn1c(=O)oc2cc(Cl)ccc21`, the Potency entry was “inactive”.

Consider `CCCCc1c(C)nc(NCC)[nH]c1=O`, for which the Potency entry was “inactive”.

For the compound `CCc1ccccc1C`, the Potency entry is “inactive”.

For the compound `COC(=O)c1ccccc1C(=O)OC`, the Potency entry is “inactive”.

As for `ClCC(Br)CBr` (stereo not given), the Potency entry is “inactive”.

As for `COC(=O)NS(=O)(=O)c1ccc(N)cc1`, the Potency entry was “inactive”.

In the case of `OC[C@@H](O)[C@H]1O[C@@H]2O[C@H](C(Cl)(Cl)Cl)O[C@@H]2[C@H]1O`, the Potency entry is “inactive”.

Consider `CCCC[N+]1(C)CCCC1` (tested in a mixture with another compound), for which the Potency entry was “inactive”.

With `Brc1c(Br)c(Br)c(Oc2c(Br)c(Br)c(Br)c(Br)c2Br)c(Br)c1Br`, the activity change was -0.419% [at 11.8 µM, hits give high values].

With `CCOP(=O)(O)OCC` (tested in a mixture with another compound), the Potency entry is “inactive”.

For `O=c1c2ccccc2c(=O)c2c1cc(Cl)c1[nH]c3c([nH]c12)c(Cl)cc1c(=O)c2ccccc2c(=O)c13`, the Potency result is “inactive”.

In the case of `NC(=S)Nc1ccccc1`, the Potency entry is “inactive”.

On to `CCC(C)Cl` (stereo not given), for which the Potency entry was “inactive”.

In the case of `CCCCC(C#N)(Cn1cncn1)c1ccc(Cl)cc1` (stereo not given), the Potency entry is “inactive”.

Turning to `O=Cc1ccco1`, the Potency entry is “inactive”.

Regarding `CC(C)OC(=O)Nc1cccc(Cl)c1`, the Potency result is “inactive”.

As for `CN(CCCC(=O)c1cccnc1)N=O`, the Potency result was “inactive”.

For `CNC(=O)O/N=C/C(C)(C)S(C)(=O)=O`, the Potency result was “inactive”.

Consider `CCC[N+](=O)[O-]`, for which the Potency entry was “inactive”.

Turning to `CCCCN(CCCC)N=O`, the Potency entry is “inactive”.

Consider `C=CCSSCC=C`, for which the Potency entry was “inactive”.

Consider `COc1cc(-c2ccc(N)c(OC)c2)ccc1N`, for which the Potency entry is “inactive”.

In the case of `CC(=O)C1CCOC1=O` (stereo not given), the Potency result was “inactive”.

Regarding `Cc1ccc(N=CN(C)C=Nc2ccc(C)cc2C)c(C)c1`, the Potency entry was “inactive”.

As for `CC(C)NC(C)C`, the Potency result is “inactive”.

For the compound `C=C(Cl)CCl`, the Potency result is “inactive”.

With `CCNc1nc(NC(C)C)nc(OC)n1`, the Potency result is “inactive”.

Take `CCCCn1cc[n+](C)c1`: the Potency entry is “inactive”.

With `COc1ccc(C(O)(c2cncnc2)C2CC2)cc1` (stereo not given), the Potency result is “inactive”.
